# Tests used:
# Format in all cases: functional
# [1] = system: Plasmodium falciparum; experiment: GSK_TCMDC: Inhibition of Plasmodium falciparum 3D7 in whole red blood cells, using parasite LDH activity as an index of growth. Test compounds present at 2uM
# [2] = system: Plasmodium falciparum; experiment: GSK_TCMDC: Inhibition of Plasmodium falciparum Dd2 in whole red blood cells, using parasite LDH activity as an index of growth. Test compounds present at 2uM
# [3] = system: HepG2; experiment: GSK_TCMDC: Percent inhibition of human HepG2 cell line. Test compounds present at 10uM.
SMILES,Inhibition [1] [%],Inhibition [2] [%],Inhibition [3] [%]
Cc1ccccc1C(=O)NC(NC(=S)Nc1ccc([N+](=O)[O-])cc1)C(Cl)(Cl)Cl (stereo not given),100,39,0
CCOc1ccc(C2CCN(CCCCNC(=O)c3ccc(NC(=O)c4ccc(Cl)cc4)cc3)CC2)c(Cl)c1,100,96,32
CC1(C)CCCN(Cc2c(O)ccc3c(O)c(-c4nc5ccccc5s4)c(=N)oc23)C1,100,100,20
O=C(Nc1cccc(-c2cccc(-c3nc4cc(F)ccc4[nH]3)c2)c1)c1c[nH]cn1,100,87,13
CCOCCCn1c(=N)c(C(=O)NC(C)c2ccccc2)cc2c(=O)n3cccc(C)c3nc21 (stereo not given),95,31,24
CCNC(=O)NC1CCN(Cc2c(-c3cccs3)nc3ccccc3c2C(=O)N[C@@H](C)C2CCCCC2)CC1,95,96,0
Cc1nnc2c(NC(=O)NC3CCCC3)cc3ccc(-c4cccc(CN5CCN(C)CC5)c4)cc3n12,91,68,54
Cl.O=C(C(=O)c1ccc(Nc2ccnc3cc(-c4ccccn4)ccc23)cc1)c1ccccc1,93,34,22
Cc1[nH]c2ccccc2c1CC1CCN(CC2CCN(C(=O)/C=C/c3ccc(Cl)c(Cl)c3)CC2)CC1,92,14,34
FC(F)(F)c1ccc2[nH]c(-c3ccc(-c4ccc(CNCc5cnn(-c6ccccc6)n5)cc4)cc3)nc2c1.O=C(O)C(F)(F)F,100,76,35
